Measurements taken from ChEMBL document CHEMBL1961873, “Compounds: GSK PKIS; Assays: Nanosyn kinase panel” (2012).

What was measured:
[1] = target: T1, Serine/threonine-protein kinase TBK1 (Homo sapiens) (UniProt Q9UHD2); conditions: at 1 µM;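 also: values are mean inhibition of TBK1, screened as part of the GSK published kinase inhibitor set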
T1 sequence (whole entry): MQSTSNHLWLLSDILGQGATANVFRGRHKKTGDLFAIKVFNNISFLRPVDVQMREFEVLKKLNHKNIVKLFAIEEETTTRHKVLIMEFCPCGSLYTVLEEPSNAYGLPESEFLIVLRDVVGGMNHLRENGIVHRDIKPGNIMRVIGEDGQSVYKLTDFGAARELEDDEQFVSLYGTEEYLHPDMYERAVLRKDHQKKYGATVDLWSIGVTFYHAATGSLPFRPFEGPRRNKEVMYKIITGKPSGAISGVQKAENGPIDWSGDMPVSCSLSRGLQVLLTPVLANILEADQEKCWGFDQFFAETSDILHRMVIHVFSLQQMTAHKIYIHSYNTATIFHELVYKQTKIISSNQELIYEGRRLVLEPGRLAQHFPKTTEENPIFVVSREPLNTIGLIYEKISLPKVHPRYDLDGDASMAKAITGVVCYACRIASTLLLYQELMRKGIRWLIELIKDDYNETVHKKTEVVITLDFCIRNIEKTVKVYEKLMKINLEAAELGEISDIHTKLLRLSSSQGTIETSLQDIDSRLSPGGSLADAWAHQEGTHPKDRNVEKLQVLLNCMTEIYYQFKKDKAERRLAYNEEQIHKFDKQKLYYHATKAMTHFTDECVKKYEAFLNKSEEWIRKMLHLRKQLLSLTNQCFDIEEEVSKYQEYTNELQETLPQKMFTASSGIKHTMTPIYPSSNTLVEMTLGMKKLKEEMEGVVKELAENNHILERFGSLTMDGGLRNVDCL

[2] = target: T2, Testis-specific serine/threonine-protein kinase 1 (Homo sapiens) (UniProt Q9BXA7); conditions: at 0.1 µM
T2 sequence (whole entry): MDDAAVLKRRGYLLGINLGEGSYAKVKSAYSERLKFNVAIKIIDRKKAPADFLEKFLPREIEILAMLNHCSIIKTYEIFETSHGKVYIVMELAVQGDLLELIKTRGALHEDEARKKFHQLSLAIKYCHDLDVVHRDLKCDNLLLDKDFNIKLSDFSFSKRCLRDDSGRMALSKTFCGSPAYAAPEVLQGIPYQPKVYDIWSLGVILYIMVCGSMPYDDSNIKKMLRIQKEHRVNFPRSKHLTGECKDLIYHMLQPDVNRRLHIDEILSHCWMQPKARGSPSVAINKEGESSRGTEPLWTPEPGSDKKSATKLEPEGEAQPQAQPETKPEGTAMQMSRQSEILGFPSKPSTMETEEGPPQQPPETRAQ

[3] = target: T2, Testis-specific serine/threonine-protein kinase 1 (Homo sapiens); conditions: at 1 µM
[4] = target: T3, Testis-specific serine/threonine-protein kinase 2 (Homo sapiens) (UniProt Q96PF2); conditions: at 0.1 µM
T3 sequence (whole entry): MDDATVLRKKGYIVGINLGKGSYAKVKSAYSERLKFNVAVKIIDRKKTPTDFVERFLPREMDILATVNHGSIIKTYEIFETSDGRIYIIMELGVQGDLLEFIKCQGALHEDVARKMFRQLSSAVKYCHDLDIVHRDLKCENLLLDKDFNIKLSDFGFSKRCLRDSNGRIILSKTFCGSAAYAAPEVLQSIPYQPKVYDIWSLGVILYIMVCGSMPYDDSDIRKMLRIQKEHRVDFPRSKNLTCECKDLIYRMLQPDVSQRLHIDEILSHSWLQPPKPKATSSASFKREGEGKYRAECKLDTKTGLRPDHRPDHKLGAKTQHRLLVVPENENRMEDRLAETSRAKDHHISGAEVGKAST

[5] = target: T3, Testis-specific serine/threonine-protein kinase 2 (Homo sapiens); conditions: at 1 µM
[6] = target: Casein kinase I isoform alpha (Homo sapiens) (UniProt P48729); conditions: at 0.1 µM
Casein kinase I isoform alpha (Homo sapiens), sequence (P48729 2-337 limits assumed): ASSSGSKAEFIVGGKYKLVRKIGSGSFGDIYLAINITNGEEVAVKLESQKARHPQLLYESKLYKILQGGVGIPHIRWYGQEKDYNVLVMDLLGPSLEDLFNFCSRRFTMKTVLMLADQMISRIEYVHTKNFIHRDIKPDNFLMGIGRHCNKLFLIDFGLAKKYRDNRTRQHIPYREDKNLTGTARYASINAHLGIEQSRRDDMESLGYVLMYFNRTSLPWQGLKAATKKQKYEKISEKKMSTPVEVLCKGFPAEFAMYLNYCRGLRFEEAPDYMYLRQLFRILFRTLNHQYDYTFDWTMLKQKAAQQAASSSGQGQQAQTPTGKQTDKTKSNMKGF

[7] = target: Casein kinase I isoform alpha (Homo sapiens) (UniProt P48729); conditions: at 1 µM
[8] = target: Casein kinase I isoform gamma-1 (Homo sapiens) (UniProt Q9HCP0); conditions: at 0.1 µM
Casein kinase I isoform gamma-1 (Homo sapiens), sequence (Q9HCP0 whole entry, looked up, canonical isoform): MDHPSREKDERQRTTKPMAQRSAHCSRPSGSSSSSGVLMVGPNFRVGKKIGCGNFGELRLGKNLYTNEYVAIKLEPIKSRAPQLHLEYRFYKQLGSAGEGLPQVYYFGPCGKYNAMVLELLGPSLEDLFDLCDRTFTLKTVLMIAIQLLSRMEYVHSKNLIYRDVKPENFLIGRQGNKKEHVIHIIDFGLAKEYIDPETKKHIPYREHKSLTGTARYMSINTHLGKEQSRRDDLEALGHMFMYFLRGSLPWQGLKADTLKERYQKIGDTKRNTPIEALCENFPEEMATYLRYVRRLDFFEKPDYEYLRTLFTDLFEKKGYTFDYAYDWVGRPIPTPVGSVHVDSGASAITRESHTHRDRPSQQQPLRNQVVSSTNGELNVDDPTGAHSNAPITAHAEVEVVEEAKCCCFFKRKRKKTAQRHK

[9] = target: Casein kinase I isoform gamma-1 (Homo sapiens) (UniProt Q9HCP0); conditions: at 1 µM
[10] = target: Casein kinase I isoform gamma-2 (Homo sapiens) (UniProt P78368); conditions: at 0.1 µM
Casein kinase I isoform gamma-2 (Homo sapiens), sequence (P78368 whole entry, looked up, canonical isoform): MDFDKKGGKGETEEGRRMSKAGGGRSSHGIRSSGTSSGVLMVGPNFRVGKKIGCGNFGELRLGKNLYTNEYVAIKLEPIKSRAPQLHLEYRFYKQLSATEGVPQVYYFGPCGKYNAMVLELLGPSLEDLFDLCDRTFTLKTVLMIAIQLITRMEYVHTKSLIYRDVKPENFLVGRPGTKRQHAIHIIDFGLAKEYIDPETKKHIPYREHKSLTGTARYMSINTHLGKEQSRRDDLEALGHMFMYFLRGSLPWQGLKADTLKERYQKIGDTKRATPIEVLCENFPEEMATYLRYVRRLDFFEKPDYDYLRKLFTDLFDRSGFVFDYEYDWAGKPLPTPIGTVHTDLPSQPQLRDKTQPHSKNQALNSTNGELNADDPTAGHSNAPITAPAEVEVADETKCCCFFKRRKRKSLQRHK

[11] = target: Casein kinase I isoform gamma-2 (Homo sapiens) (UniProt P78368); conditions: at 1 µM
[12] = target: Casein kinase I isoform gamma-3 (Homo sapiens) (UniProt Q9Y6M4); conditions: at 0.1 µM
Casein kinase I isoform gamma-3 (Homo sapiens), sequence (Q9Y6M4 whole entry, looked up, canonical isoform): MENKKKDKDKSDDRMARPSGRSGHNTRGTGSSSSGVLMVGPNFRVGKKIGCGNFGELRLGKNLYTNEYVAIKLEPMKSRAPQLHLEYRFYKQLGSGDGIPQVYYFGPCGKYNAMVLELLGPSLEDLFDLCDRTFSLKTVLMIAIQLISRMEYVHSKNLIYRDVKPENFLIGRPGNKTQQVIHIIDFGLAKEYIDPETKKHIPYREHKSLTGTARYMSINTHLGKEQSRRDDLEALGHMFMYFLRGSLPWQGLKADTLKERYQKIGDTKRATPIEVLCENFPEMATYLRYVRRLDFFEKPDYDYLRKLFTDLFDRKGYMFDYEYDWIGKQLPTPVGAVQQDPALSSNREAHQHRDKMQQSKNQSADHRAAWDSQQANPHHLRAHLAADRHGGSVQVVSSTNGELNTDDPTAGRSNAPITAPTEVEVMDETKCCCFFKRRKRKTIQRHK

[13] = target: Casein kinase I isoform gamma-3 (Homo sapiens) (UniProt Q9Y6M4); conditions: at 1 µM
[14] = target: Cyclin-dependent kinase 1 (Homo sapiens) (UniProt P06493); conditions: at 0.1 µM
Cyclin-dependent kinase 1 (Homo sapiens), sequence (P06493 whole entry, looked up): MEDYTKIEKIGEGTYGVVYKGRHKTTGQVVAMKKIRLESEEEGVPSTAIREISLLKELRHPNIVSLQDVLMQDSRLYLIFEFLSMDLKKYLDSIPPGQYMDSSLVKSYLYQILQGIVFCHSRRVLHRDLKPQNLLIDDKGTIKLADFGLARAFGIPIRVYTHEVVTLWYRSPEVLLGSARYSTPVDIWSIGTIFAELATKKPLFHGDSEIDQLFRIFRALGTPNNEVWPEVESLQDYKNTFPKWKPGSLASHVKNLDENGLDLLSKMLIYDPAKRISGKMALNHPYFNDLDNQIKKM

[15] = target: Cyclin-dependent kinase 1 (Homo sapiens) (UniProt P06493); conditions: at 1 µM
[16] = target: Cyclin-dependent kinase 2 (Homo sapiens) (UniProt P24941); conditions: at 0.1 µM
[17] = target: Cyclin-dependent kinase 2 (Homo sapiens) (UniProt P24941); conditions: at 1 µM
[18] = target: Cyclin-dependent kinase 2 (Homo sapiens) (UniProt P24941); conditions: at 0.1 µM; remark: listed apart in the source
[19] = target: Cyclin-dependent kinase 2 (Homo sapiens) (UniProt P24941); conditions: at 1 µM; remark: listed apart in the source
[20] = target: CDK3/Cyclin E (Homo sapiens) (UniProt P24864+Q00526); conditions: at 0.1 µM;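 also: reported percentages are mean inhibition values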
CDK3/Cyclin E (Homo sapiens), sequence (P24864 whole entry, looked up): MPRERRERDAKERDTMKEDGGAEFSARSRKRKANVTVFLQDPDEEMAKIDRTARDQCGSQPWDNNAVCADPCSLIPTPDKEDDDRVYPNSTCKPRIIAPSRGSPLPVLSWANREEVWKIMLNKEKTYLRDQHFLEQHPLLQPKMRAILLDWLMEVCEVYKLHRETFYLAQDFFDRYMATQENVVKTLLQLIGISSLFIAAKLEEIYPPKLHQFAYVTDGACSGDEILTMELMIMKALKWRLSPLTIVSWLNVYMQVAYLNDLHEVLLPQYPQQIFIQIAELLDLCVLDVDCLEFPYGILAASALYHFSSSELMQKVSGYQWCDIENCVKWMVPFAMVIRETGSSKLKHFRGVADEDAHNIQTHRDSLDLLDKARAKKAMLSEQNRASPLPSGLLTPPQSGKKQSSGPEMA
CDK3/Cyclin E (Homo sapiens), sequence (Q00526 whole entry, looked up): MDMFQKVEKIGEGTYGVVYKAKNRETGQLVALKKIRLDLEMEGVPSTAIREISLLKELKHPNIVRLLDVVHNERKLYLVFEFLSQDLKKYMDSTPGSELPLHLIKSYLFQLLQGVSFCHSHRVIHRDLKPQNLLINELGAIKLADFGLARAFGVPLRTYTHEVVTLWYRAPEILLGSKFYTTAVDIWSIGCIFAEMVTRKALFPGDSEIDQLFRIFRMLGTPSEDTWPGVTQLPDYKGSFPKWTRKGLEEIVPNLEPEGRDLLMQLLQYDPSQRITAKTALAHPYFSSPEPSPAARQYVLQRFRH

SMILES	inhibition [1] [%]	inhibition [2] [%]	inhibition [3] [%]	inhibition [4] [%]	inhibition [5] [%]	inhibition [6] [%]	inhibition [7] [%]	inhibition [8] [%]	inhibition [9] [%]	inhibition [10] [%]	inhibition [11] [%]	inhibition [12] [%]	inhibition [13] [%]	inhibition [14] [%]	inhibition [15] [%]	inhibition [16] [%]	inhibition [17] [%]	inhibition [18] [%]	inhibition [19] [%]	inhibition [20] [%]
CC(C)c1ccc(Nc2nccc(-c3cnn4ncccc34)n2)cc1	13.9	3.15	5.95	2.67	0.57	-5.73	12.9	2.02	8.9	3.16	24.9	1.13	13.6	21.5	64	19.8	78.7	22.8	64.5	1.82
COc1ccc(-c2nn3ncccc3c2-c2ccnc(Nc3cccc(C(F)(F)F)c3)n2)cc1	1.7	0.61	1.94	1.17	0.38	0.44	2.43	2.67	2.71	2.72	2.2	2.44	1.71	0.53	1.61	0.03	1.83	2.35	4.1	0.68
COc1cccc(-n2ncc3c(N/N=C/c4ccc(S(C)(=O)=O)cc4)ncnc32)c1	7.99	1.1	-0.61	0.93	0.31	2.28	5.91	-2.52	-0.99	-2.87	-0.73	-4.22	-2.43	26.2	64	32.1	68	7.18	41.6	4.38
Cc1ccc(Nc2ccnc(Nc3cccc(C(N)=O)c3)n2)cc1O	19.6	3.41	5.19	1.39	1.65	1.66	4.05	-1.2	1.43	-1.06	0.87	-2.96	0.07	-3.61	1.29	-0.93	16.1	-0.2	7.62	1.92
NS(=O)(=O)c1cccc(Nc2cc(-c3ccc(F)cc3)n[nH]2)c1	15.2	4.49	6.59	3.05	2.38	-3.61	3.36	2.11	3.54	1.72	4.87	1.83	4.57	0.79	9.28	2.32	11.1	7.11	28.4	10.6
CCn1c(-c2nonc2N)nc2c(C#CC(C)(C)O)nc(OCCNC)cc21	8.57	5.86	18	1.75	2.65	3.87	8.13	3.33	4.48	3.26	6.19	2.99	1.61	3.65	2.4	3.96	3.53	2.75	5.28	-3.05
[O-][S+]1CCN(Cc2ccc(-c3ccc4ncnc(Nc5ccc(OCc6ccccc6)c(Cl)c5)c4c3)o2)CC1	2.35	2.58	2.95	1.24	1.08	1.88	2.94	1.25	2.34	0.8	1.66	0.73	4.22	1.22	1.4	2.81	2.09	0.43	1.73	-1.53
CS(=O)(=O)Nc1cccc(-c2ccc3c(NC(=O)C4CC4)n[nH]c3c2)c1	3.56	1.06	0.45	0.02	-1.13	1.72	1.75	0.64	3.47	-0.83	0.91	0.37	1.22	1.04	3.4	1.58	6.73	1.31	4.6	2.08
COc1cccc(-n2ncc3c(N/N=C/c4ccc(C)cc4)ncnc32)c1	5.4	5.91	15.2	2.36	3.89	3	8.69	6.44	11.2	6.88	12	6.01	8.48	4.4	8.17	5.82	11	2.46	7.81	-3.32
NS(=O)(=O)c1ccc(NC=C2C(=O)Nc3ccc4ncsc4c32)cc1	65.6	8.91	33.5	2.62	3.73	4.2	22.3	5.22	18.2	3.58	19.5	6.11	26.3	40.7	69.5	89.1	109	74.3	76.7	69.4
CCCN1CCCC(c2ccc(Nc3nc(Nc4cc(F)ccc4C(N)=O)c4cc[nH]c4n3)c(OC)c2)C1 (stereo not given)	11.5	81	92.6	62.5	86	44.3	78.5	36.1	78	29.6	78.6	44.3	83.5	0.12	2.76	2.13	10.8	3.57	8.67	4.8
